Pf growth 96h = P. falciparum growth inhibition at 96 hour, primary screen for plastid delayed-death inhibitors | P. falciparum luciferase reporter growth, 96 h | Potency, µM (titrated, usually from 28.7 µM), for inactives: at the top dose activity change, negative = inhibition, hits mostly inhibitors | 320,000 tested, 6.9% active | AID 504834; further: potency means the concentration at half of the fitted maximal effect; on the % scale 0 is the no-effect control and ±100 the full control effect
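Plates of compound plus infected erythrocytes (2% hematocrit, 0.05% parasitemia final) incubate 96 hours, 37 C, 5% CO2. Detection reagent added; reduced luminescence from the parasites' luciferase reporter flags inhibition.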
NS1 inh = inhibitors of influenza NS1 protein function | Potency, µM (titrated, usually from 46.1 µM), for the others: at the top dose activity, positive = more growth | 270,000 tested, 0.4% active; calls by dose curve; further: potency means the concentration at half of the fitted maximal effect; actives are rising curves; nearly all actives have a fitted effect of over 50% in size
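Read-out: OD600 growth recovery of NS1-expressing budding yeast. Cells grown overnight at 30C in -URA glucose medium, washed, resuspended and diluted 1:100 in 2% galactose assay medium, pH 6.0. Same strain lacking NS1 served as positive control.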
Shiga toxin inh = blocks Shiga toxin action in Vero cells; Vero cells, Shiga toxin protein synthesis inhibition reporter; inhibition, % at 38.7 µM; 290,000 tested, 9.2% active; AID 2315; in the data active means inhibition mostly above about 28%, no sharp cut-off; inactive means mostly below about 43%; further: 0% is about no effect
Cycloheximide cs = counter-screen for Shiga toxin inhibitors: cycloheximide protein synthesis inhibition. cell reporter, cycloheximide protein synthesis inhibition counterscreen. max response, %. 300,000 tested, 12% active; in the data active means max response mostly above about 13%, no sharp cut-off; inactive means mostly below about 14%; further: read at 38.3 µM for the half of the compounds with a filed dose; 0% is about no effect
SARS PLP yeast = inhibitors of SARS-CoV papain-like protease in yeast | S. cerevisiae expressing SARS-CoV PLpro, growth rescue | Potency, µM (titrated, usually from 32.9 µM), inactives show top-dose activity, positive = growth rescue, most hits filed as activators | 330,000 tested, 0.19% active | AID 485353; calls by dose curve; further: potency means the concentration at half of the fitted maximal effect; 0% is about no effect; nearly all actives have a fitted effect of over 55% in size
Pf growth 48h = P. falciparum growth inhibition at 48 hours (one generation). P. falciparum luciferase growth in erythrocytes, 48 h. Potency, µM (doses to about 28.7 µM), inactives show top-dose activity change, negative = inhibition, actives largely listed as inhibitors. 310,000 tested, 5.9% active. AID 504832; further: potency means the concentration at half of the fitted maximal effect; on the % scale 0 is the no-effect control and ±100 the full control effect
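Parasite viability was followed by luminescence of a genomically integrated firefly luciferase. Cultures held 0.1% parasitemia at 2% hematocrit (final), incubated under 5% CO2 at 37 C.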
* = called active by the depositor; ? = inconclusive; . = no result given; [ ] = another dose, or the depositor's remark. The list is not random: actives were taken first. Their share in the collection is about 21%. Unless noted, the call rests on the fitted dose curve; in most records, active means well fitted inhibition curve with a large enough effect; inconclusive means small, poorly fitted or top-dose-only effect, or another doubt; inactive means no such curve, though single readings can be large or run the other way.

SMILES	Pf growth 96h	NS1 inh	Shiga toxin inh	Cycloheximide cs	SARS PLP yeast	Pf growth 48h
COc1ccc(-c2nc(Cn3c(SCc4ccc(F)cc4)nc4ccncc43)c(C)o2)cc1OC	?	10%	-14	-4	-3%	.
CC(C)NC(=O)CSc1nnc(CNC(=O)OC(C)(C)C)n1C	40%	-12%	2	12	-1%	1.9µM*
COc1cc(OC)c(OC)cc1/C=N/NC(=S)NCC1CCCO1 (configuration not stated)	?	-10%	-13	-2	1%	.
Cc1ccc(S(=O)(=O)N2[C@@H](c3ccc(Cl)cc3)C(C(=O)O)=CC[C@H]2c2cccs2)cc1	38%	.	.	.	7%	?
Oc1ccc(Nc2nc3ccccc3nc2Nc2ccc(O)cc2)cc1	.	4%	40	14*	7%	.
CCn1cc(C(=O)NCCN(C)C)c(=O)c2cc(F)c(N3CCN(C)CC3)cc21	?	-2%	3	-5	1%	?
CC(=O)Nc1ccc(C(=O)OCc2ccccc2Br)cc1	31%[5.75 µM]	.	58*	27*	-5%	3%
Cc1[nH]c2ccccc2c1C(=O)CSC(=S)N(C)C	64%	5%	74*	30*	3%	51%
O=C(COC(=O)c1ccccc1[N+](=O)[O-])NC(=O)c1ccccc1	27%	.	.	.	9%	0%
C[N+]1(C)[C@@H]2CC(OC(=O)C(O)(c3cccs3)c3cccs3)C[C@H]1[C@@H]1O[C@@H]12 (some centres not stated)	2%	.	.	.	.	?
COc1ccc(/C=C/C(=O)C2C(=O)C=C(C)OC2=O)cc1O (configuration not stated)	?	-1%	13	17*	-36%	?
COc1ccc(-c2nnc(SCc3ccccc3F)o2)cc1	240%	-67%	118*	47*	4%	.
COc1ccc(OC)c(NC(=O)CSc2nc3ccccc3c3nc4ccccc4n23)c1	?	12%	31	-3	6%	0.83µM*
COc1cc(/C=C/C(=O)C2C(=O)C=C(C)OC2=O)cc(OC)c1O (configuration not stated)	8%	-3%	13	-3	-2%	?
Cc1ccc(CNC(=O)C23CN(Cc4ccccc4)CC2C(c2cccc([N+](=O)[O-])c2)=NO3)cc1 (configuration not stated)	?	?	20	21	3%	10µM*
Cc1cc(C(=O)Nc2ccc(F)cc2)c2ccccc2n1	-30%	5%	-5	0	-3%	0%
O=C(CNc1ccccc1)Nc1ccc(F)cc1	.	?	118*	75*	-2%	224%
Cc1ccccc1-c1nnc(SCC(=O)Nc2cccc(C)c2C)o1	.	-10%	12	-3	10%	60%
CCCC(=O)N1CCN(c2nc3ccc(Cl)cc3s2)CC1	11%	-20%	50*	43*	-6%	50%
CN=C(Nc1ccc(C)c(C)c1)SC1CC(=O)N(c2ccc(OC)cc2)C1=O (configuration not stated)	47%	-1%	42	-2	0%	12µM*
CCOC(=O)Cn1c(=O)oc2cc(S(=O)(=O)N3CCCC(C(=O)OCC)C3)ccc21 (configuration not stated)	10µM*	-3%	-20	-1	-1%	.
COc1ccc(-n2c(=O)/c(=C\c3cccs3)s/c2=C(/C#N)C(=O)N2CCN(C)CC2)cc1	20%	18%	-12	9	5%	?
Cc1c(/C=N/NC(=O)c2ccccc2O)c2ccccn2c1C(=O)c1ccc(F)cc1	?	?	27	15*	5%	8.3µM*
COc1cccc(C2C3=C(CCCC3=O)Nc3nc(-c4cc(OC)c(OC)c(OC)c4)nn32)c1 (configuration not stated)	?	-13%	-4	4	-1%	?
O=C(C[n+]1cc(-c2ccc(Cl)cc2)n2c1CCCCC2)c1ccccc1	?	-2%	52*	26*	-1%	?
SMILES	Pf growth 96h	NS1 inh	Shiga toxin inh	Cycloheximide cs	SARS PLP yeast	Pf growth 48h
Cc1cc(C)cc(C(=O)NCC(=O)OC(C)C(=O)N(C)c2ccccc2)c1 (configuration not stated)	-4%	.	-12	6	1%	398%
CC1CC(C)CN(C(=O)c2ccc3c(c2)N(Cc2ccccc2)CCS3)C1 (configuration not stated)	?	-101%	-10	-5	-27%	.
c1cn(-c2ncnc3sc4c(c23)CCCC4)cn1	0.17µM*	-13%	-5	-4	-3%	-5%
CS(=O)(=O)N(CC(=O)N1CCc2ccccc2C1)Cc1ccccc1	52%	3%	-12	-4	6%	.
O=C1OC(c2ccccc2)/C(=C(/O)c2ccccc2)C1=O (configuration not stated)	39%	10%	101*	39*	-27%	.
CCCc1c(NC(=O)Nc2ccc(F)cc2)cnn1-c1ccc(Cl)cc1	?	0%	-13	1	-2%	6.6µM*
CCc1ccc(Nc2nnc(SCc3cc(=O)n4ccsc4n3)s2)cc1	.	-6%	-6	10	-6%	-4%
Cc1ccc(N2C(=O)N(CC(=O)NCc3ccccc3Cl)C(=O)C2C)cc1 (configuration not stated)	-9%	.	10	10	0%	10µM*
Cc1cc([N+](=O)[O-])c2c(c1C)C1C=CCC1C(c1ccccn1)N2 (configuration not stated)	?	.	8	0	-2%	?
Cc1ccc(C)c(N(C)S(=O)(=O)c2ccc3[nH]cc(C(=O)NCCN4CCOCC4)c(=O)c3c2)c1	.	-10%	-6	-3	9%	?
CCCCN(C)Cc1c(O)ccc2c(=O)c(-c3ccccc3OC)coc12	-29%	12%	-3	-3	-1%	?
Clc1ccc(-c2ccc(/C=N/Nc3cc(N4CCOCC4)nc(N4CCOCC4)n3)o2)cc1	-2%	16%	-2	-2	-53%	9.3µM*
O=C(CC1N=C(Cc2ccccc2)NNC1=O)N/N=C/c1ccc([N+](=O)[O-])cc1 (configuration not stated)	25%	3%	28	8	-1%	-4%
Cc1c(/C=N/NC(=O)c2cccnc2)c2ccccn2c1C(=O)c1ccc(F)cc1	5.2µM*	10%	3	-3	6%	9.3µM*
COC(=O)c1ccccc1NC(=S)NC(=O)C1CC1	1%	3%	-15	5	29%	.

Screening results as filed in PubChem BioAssay.
